Our source for the growth values is PubChem BioAssay (NCI).

Compounds without any hit were thinned out: in the full panel of roughly 83,000, 20% have a hit.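 A percent growth of 40 corresponds to 60% growth inhibition; 0 means no net growth; -100 means all cells died. Active threshold: below 10.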 Values without a mark were called inactive. The source made the active and inactive calls.

Among the test systems are HCT-15 colon; HT29 colon; SNB-75 CNS; SNB-19 CNS; U251 CNS; PC-3 prostate; SK-MEL-5 melanoma; UACC-62 melanoma; LOX IMVI melanoma; SK-MEL-28 melanoma; SK-MEL-2 melanoma; EKVX NSCLC; SN12C renal; UO-31 renal; TK-10 renal; ACHN renal; CAKI-1 renal; A498 renal; CCRF-CEM leukemia; MOLT-4 leukemia.
What all share (assay): NCI-60 one-dose screen, 48 h (100 = growth as untreated, 0 = no growth, -100 = all killed)
Holding throughout (conditions): 10 µM unless noted

As for `O=C(OCC(O)C(=O)NC12CC3CC(CC(C3)C1)C2)c1cccc(Br)c1` (stereo not given), the growth with HCT-15 colon was 95.2%; in the assay on HT29 colon, 93.5%; in the assay on SNB-75 CNS, 98.5%; in the assay with SNB-19 CNS it was 98.2%; in the assay with U251 CNS, 97.5%; in the assay with PC-3 prostate, 90.1%. Further, the growth with SK-MEL-5 melanoma was 103%; with UACC-62 melanoma, 92.9%; in the assay on LOX IMVI melanoma, 95.2%; in the assay on SK-MEL-28 melanoma, 103%; in the assay with SK-MEL-2 melanoma, 103%; with EKVX NSCLC it was 96.4%. In addition, the growth was 102% in the assay with SN12C renal; 84.9% in the assay on UO-31 renal; 109% with TK-10 renal; 101% with ACHN renal; 96.2% in the assay with CAKI-1 renal; 94.4% with A498 renal. The values for the growth in the assay with CCRF-CEM leukemia and with MOLT-4 leukemia were 81.9% and 87%, respectively.
Turning to `C#Cc1cccc(Nc2nc(Cl)nc3cc(NC(=O)CCl)ccc23)c1`, the growth in the assay with HCT-15 colon is -77.7% (active); in the assay on HT29 colon it was -37.8% (active); in the assay with SNB-75 CNS it was -97.5% (active); in the assay on SNB-19 CNS, -77.1% (active); in the assay on U251 CNS, -81.8% (active); with PC-3 prostate, -85.6% (active). Moreover, the growth is -90.9% (active) in the assay with SK-MEL-5 melanoma; -80.5% (active) with UACC-62 melanoma; -77.3% (active) in the assay with LOX IMVI melanoma; -94.4% (active) with SK-MEL-28 melanoma; -75.9% (active) in the assay with SK-MEL-2 melanoma; -76.5% (active) in the assay on EKVX NSCLC. The growth was -70.7% (active) in the assay with SN12C renal; -96% (active) in the assay with UO-31 renal; -96.3% (active) with TK-10 renal; -98% (active) in the assay with ACHN renal; -96.9% (active) with CAKI-1 renal; 59.6% with A498 renal. Besides, the values for the growth in the assay on CCRF-CEM leukemia and with MOLT-4 leukemia were -17.4% (active) and -24.9% (active), respectively.
Take `C=C(c1ccc(OC)c(/C=C/C(=O)c2cc(OC)c(OC)c(OC)c2)c1)c1cc(OC)c(OC)c(OC)c1`: the growth is -21.6% (active) in the assay on HCT-15 colon; 0.495% (active) in the assay on HT29 colon; 49.8% with SNB-75 CNS; -3.73% (active) with SNB-19 CNS; -49.3% (active) in the assay with U251 CNS; 31.5% in the assay with PC-3 prostate. In addition, the growth in the assay with SK-MEL-5 melanoma is -69.3% (active); in the assay on UACC-62 melanoma, -70% (active); in the assay with LOX IMVI melanoma, -87.3% (active); in the assay with SK-MEL-28 melanoma, -77.3% (active); in the assay on SK-MEL-2 melanoma, 3.16% (active); in the assay with EKVX NSCLC it was 15%. For the same molecule, the growth is -13.9% (active) with SN12C renal; -85.6% (active) in the assay on UO-31 renal; 24.3% in the assay on TK-10 renal; -79.9% (active) with ACHN renal; 24.6% with CAKI-1 renal; -23.5% (active) in the assay with A498 renal. The growth in the assay with CCRF-CEM leukemia is 17.9%; in the assay with MOLT-4 leukemia it was 12%.
Turning to `Brc1ccc(-c2nn(-c3ccccc3)cc2-c2nn[nH]n2)s1`, the growth is 96.2% in the assay with HCT-15 colon; 117% in the assay on HT29 colon; 92.7% in the assay on SNB-75 CNS; 87.3% in the assay on SNB-19 CNS; 87.8% in the assay with U251 CNS; 93.7% in the assay with PC-3 prostate. Besides, the growth is 90% in the assay on SK-MEL-5 melanoma; 85.1% with UACC-62 melanoma; 90.9% with LOX IMVI melanoma; 96.2% in the assay on SK-MEL-28 melanoma; 96.2% in the assay on SK-MEL-2 melanoma; 83.5% in the assay on EKVX NSCLC. Moreover, the growth was 80% in the assay on SN12C renal; 52.8% in the assay on UO-31 renal; 102% in the assay with TK-10 renal; 89.5% in the assay on ACHN renal; 88.1% in the assay with CAKI-1 renal; 65.7% in the assay on A498 renal. Further, the growth was 90.9% in the assay on CCRF-CEM leukemia and 99.1% in the assay on MOLT-4 leukemia.
In the case of `O=C(Nc1ccccc1C(F)(F)F)C1=NCCCCN1`, the growth in the assay with HCT-15 colon is 97.8%; in the assay on HT29 colon it was 98.7%; in the assay on SNB-75 CNS, 88%; with SNB-19 CNS it was 97.7%; with U251 CNS, 103%; in the assay with PC-3 prostate it was 96.5%. Also, the growth was 100% with SK-MEL-5 melanoma; 93.3% in the assay with UACC-62 melanoma; 96.2% in the assay on LOX IMVI melanoma; 106% in the assay on SK-MEL-28 melanoma; 104% in the assay with SK-MEL-2 melanoma; 93.1% with EKVX NSCLC. Moreover, the growth was 98% with SN12C renal; 86.2% with UO-31 renal; 98.8% in the assay on TK-10 renal; 103% in the assay with ACHN renal; 96.6% with CAKI-1 renal; 97.1% in the assay with A498 renal. Further, the growth in the assay on CCRF-CEM leukemia is 102%; in the assay on MOLT-4 leukemia, 99.2%.
As to `CCN1CCN(c2cc(C(=O)Nc3cccc(Nc4ccc5c(OC)cccc5n4)c3)cc(C(F)(F)F)c2)CC1`, the growth was -15.9% (active) in the assay with HCT-15 colon; -60% (active) in the assay on HT29 colon; 35.8% with SNB-75 CNS; 36% in the assay on SNB-19 CNS; 13.9% in the assay on U251 CNS; 7.66% (active) in the assay with PC-3 prostate. Also, the growth with SK-MEL-5 melanoma was -1.86% (active); in the assay on UACC-62 melanoma, 13%; in the assay with LOX IMVI melanoma, -94.1% (active); with SK-MEL-28 melanoma, -44.4% (active); in the assay with SK-MEL-2 melanoma, 65.3%; in the assay on EKVX NSCLC it was 46.2%. In addition, the growth in the assay with SN12C renal is 25.4%; in the assay with UO-31 renal, -8.51% (active); in the assay on TK-10 renal, 36%; in the assay with ACHN renal it was 12.5%; in the assay with CAKI-1 renal, 6.06% (active); in the assay on A498 renal, 57.6%. Moreover, the growth with CCRF-CEM leukemia is 6.94% (active); in the assay on MOLT-4 leukemia, -14.5% (active).
Consider `CC/C(=C(/c1ccc(Cl)cc1)c1ccc(OCCN2CCCCCC2)cc1)c1ccccc1`, for which the growth in the assay on HCT-15 colon is 35.3%; in the assay on HT29 colon, 17%; in the assay on SNB-75 CNS it was 107%; in the assay with SNB-19 CNS, 83%; with U251 CNS, 62.4%; in the assay with PC-3 prostate it was 63.3%. For the same molecule, the growth with SK-MEL-5 melanoma was 79.6%; with UACC-62 melanoma, 87%; in the assay with LOX IMVI melanoma, 68.5%; in the assay with SK-MEL-28 melanoma, 95.7%; in the assay with SK-MEL-2 melanoma it was 98.7%; with EKVX NSCLC it was 85%. The growth in the assay on SN12C renal is 77%; with UO-31 renal, 61.8%; with TK-10 renal it was 102%; in the assay with ACHN renal it was 103%; in the assay with CAKI-1 renal, 85.1%; in the assay on A498 renal it was 80.2%. For the same molecule, the growth in the assay on CCRF-CEM leukemia was 44.3%; in the assay on MOLT-4 leukemia, 68.8%.
